About 11,000 (3.1%) of roughly 360,000 compounds were called active. Cut-off read from the data, not from the text of the source: active = activity change below about -30%; inactive = the rest. The sample as a whole holds a higher share of actives than the screen did.
Biological target: D(1A) dopamine receptor (Homo sapiens) (UniProt P21728)
Assay: Antagonist of Human D 1 Dopamine Receptor: qHTS
Conditions: HEK293 TREx D1 cells, calcium flux, dopamine EC80; at 10 µM; stronger effect = lower value
Summary of the method: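 Using tetracycline-induced force-coupled D1 Hek293 cells and a calcium dye, signals were followed for 180 s after compound, then for 180 s after EC80 dopamine, to detect inhibitors.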
% is set by controls: 0 for no effect and ±100 for the full control effect.

D(1A) dopamine receptor (Homo sapiens), sequence (P21728 whole entry, looked up): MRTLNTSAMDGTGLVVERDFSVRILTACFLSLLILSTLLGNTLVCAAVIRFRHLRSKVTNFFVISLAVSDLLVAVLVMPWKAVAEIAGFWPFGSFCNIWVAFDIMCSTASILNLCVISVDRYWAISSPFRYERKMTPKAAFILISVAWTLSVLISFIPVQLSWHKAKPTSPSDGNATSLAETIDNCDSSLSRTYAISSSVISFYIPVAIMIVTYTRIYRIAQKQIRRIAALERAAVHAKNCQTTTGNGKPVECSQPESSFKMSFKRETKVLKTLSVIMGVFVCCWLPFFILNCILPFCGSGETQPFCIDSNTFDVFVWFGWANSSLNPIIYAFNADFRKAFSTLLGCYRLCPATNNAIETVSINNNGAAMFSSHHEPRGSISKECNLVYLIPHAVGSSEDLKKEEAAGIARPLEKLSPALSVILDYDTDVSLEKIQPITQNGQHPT

| Structure (SMILES) | activity change, negative = inhibition |
| --- | --- |
| CC(C)NC(=O)C1CCC(Cn2c(=O)c3sccc3n(Cc3ccc(F)cc3)c2=O)CC1 (stereo unspecified) | 0.886% (inactive) |
| CCOc1ccc(N(C)S(=O)(=O)c2cc(-c3cnc(C)o3)ccc2OC)cc1 | -5.97% (inactive) |
| N#CN1CCC(NC(=O)c2ccc(F)cc2)CC1 | -14.9% (inactive) |
| CCc1cc2c(cc3c(=O)n(CC(=O)N4CCN(c5cc(Cl)ccc5C)CC4)nc(CC)n32)s1 | -29.5% (inactive) |
| C[C@H](NC(=O)c1nc[nH]c1C(=O)NCC(=O)OC(C)(C)C)C(=O)OCc1ccccc1 | -24.2% (inactive) |
| CCCCc1nn2c(=O)cc(COC(=O)c3cccc(NC(=O)COc4ccccc4)c3)nc2s1 | -12.5% (inactive) |
| CN(C)CCCN1C(=O)CSC1c1ccc([N+](=O)[O-])cc1 (stereo unspecified) | 26.5% (inactive) |
| COc1cccc(CNC(=O)Cc2csc(Nc3nc(=S)[nH]c4ccccc34)n2)c1 | -0.499% (inactive) |
| O=C(CN1C(=O)NC2(CCCC2)C1=O)OCCOc1ccc(F)cc1 | -6.87% (inactive) |
| CC(C)N(Cc1ccccc1)C(=S)Nc1ccc(OC(F)F)cc1 | -4.75% (inactive) |
| O=C(CN1C(=O)CCn2nc(-c3ccccc3)cc21)NCc1ccccc1 | -7.67% (inactive) |
| COC(=O)C1=CN(c2ccc(F)c(F)c2)C=C(C(=O)OC)C1c1ccc([N+](=O)[O-])cc1 | 13.5% (inactive) |
| COc1ccc(OCC(=O)Nc2ccc(N3CCC(C)CC3)cc2)cc1 | -33.3% (active) |
| CC(Nc1ccc(-c2nc(-c3ccco3)no2)cc1[N+](=O)[O-])c1ccccc1 (stereo unspecified) | -5.4% (inactive) |
| O=C(CSc1cn(CC(=O)N2CCOCC2)c2ccccc12)Nc1ccccc1 | 11.6% (inactive) |
| COc1cccc(CNC(=O)Cn2c(=O)c3cccn3c3ccc(F)cc32)c1OC | 4% (inactive) |
| CCOC(=O)c1ccc(NNC(C)=O)c([N+](=O)[O-])c1 | -8.63% (inactive) |
| COc1ccc(CCN2C(=O)N(c3cccc(OC)c3)C(=O)C2CC(=O)Nc2ccccc2)cc1 (stereo unspecified) | -1.1% (inactive) |
| COc1cccc(CN2CCc3nc(SCC(=O)Nc4ccccc4)[nH]c(=O)c3C2)c1 | 3.64% (inactive) |
| Cn1c(=O)sc2cc(NS(=O)(=O)c3ccc(C(C)(C)C)cc3)ccc21 | 6.14% (inactive) |
| COc1ccc(C(=O)NCC(c2ccc(N(C)C)cc2)N2CCc3ccccc32)c(OC)c1 (stereo unspecified) | -5.15% (inactive) |
| Cc1c(Cl)cccc1NC(=O)C1CCCN(C(=O)c2cnn(-c3ccccc3)c2-n2cccc2)C1 (stereo unspecified) | 7.6% (inactive) |
| COc1ccc(N=C2SC(C(=O)Nc3ccc(F)cc3)CC(=O)N2C)cc1 (stereo unspecified) | 5.67% (inactive) |

| Structure (SMILES) | activity change, negative = inhibition |
| --- | --- |
| CN(C)S(=O)(=O)N1CCC(Oc2cccc(C(=O)NCCCC3CCCC3)c2)CC1 | -36.8% (active) |
| CCOC(=O)c1ccc(CSc2nnc3cc(C)c4ccccc4n23)cc1 | 11.8% (inactive) |
| COc1cc2[nH]c(=O)n(Cc3ccc(C(=O)NCc4ccc(C)cc4)cc3)c(=O)c2cc1OC | 1.6% (inactive) |
| COc1ccc2c(Sc3ccc(C)cc3)c(C(=O)NC(C)c3ccccc3)[nH]c2c1 (stereo unspecified) | -2.66% (inactive) |
| Cc1nn(CC(=O)O)c(=O)c2cc3cc(F)ccc3n12 | 16.8% (inactive) |
| N#Cc1cccc(Nc2c3c(nc4ccccc24)CCCC3)c1 | -36.2% (active) |
| COc1cccc(C2=CC(=O)C[C@H](c3ccc(OC)c(OC)c3)C2)c1 | -42.8% (active) |
| O=C(COc1ccc(Cl)cc1[N+](=O)[O-])N1CCCCC1 | 15.9% (inactive) |
| CCc1ccccc1NC(=O)N1CCN(C(=O)c2nsc3ccccc23)CC1 | 5.59% (inactive) |
| Cn1cc(S(=O)(=O)Nc2ccc(Cl)cc2Cl)c(=O)n(C)c1=O | 1.88% (inactive) |
| OCCC1CN(Cc2cnc(-c3ccccc3)s2)CCN1CCc1ccccc1 (stereo unspecified) | -3.13% (inactive) |
| O=C(c1ccc(Cl)c(Cl)c1)N1CCCC1 | -10.9% (inactive) |
| C=CCN1C(=NC(=O)COc2ccccc2)SC2CS(=O)(=O)CC21 (stereo unspecified) | 5.52% (inactive) |
| Cc1ccc(-c2cc(C(F)(F)F)c(C#N)c(SCC(=O)Nc3ccccc3)n2)cc1 | -36.2% (active) |
| Cc1cc(OCCN2CCCC2)cc(C(C)C)c1 | -2.52% (inactive) |
| CCCC12CN3CC(CCC)(CN(C1)C3c1c[nH]c3ccc(OC)cc13)C2=O (stereo unspecified) | -7% (inactive) |
| O=c1[nH]cnc2c1c(-c1ccccc1)cn2-c1ccc(F)cc1 | -39.4% (active) |
| CO/N=C/c1ccc(N2CCN(C(=O)c3cccc(Cl)c3)CC2)c([N+](=O)[O-])c1 | -27.5% (inactive) |
| Fc1ccc2[nH]c3c(N4CCSCC4)ncnc3c2c1 | -30.2% (active) |
| Cc1cc(Nc2ccccc2)n(C(=O)c2ccc(N)cc2)n1 | -35.8% (active) |
| CCc1ccc(NC(=O)c2sc3nc4c(cc3c2N)CN(CC)CC4)cc1 | -15.6% (inactive) |
| O=C(Nc1ccccc1F)c1ccccc1-c1ccc(C(F)(F)F)cc1 | -10% (inactive) |
| COc1ccc(OC)c(NC(=O)/C=C/c2ccc(C)o2)c1 | -17.2% (inactive) |

| Structure (SMILES) | activity change, negative = inhibition |
| --- | --- |
| COc1cc(C(=S)N2CCOCC2)cc(OC)c1OC(=O)c1ccc([N+](=O)[O-])cc1[N+](=O)[O-] | -16.4% (inactive) |
| Cc1cc(NS(=O)(=O)c2ccccc2)no1 | -52.3% (active) |
| COc1ccc(C2Nc3ccccc3C(=O)N2Cc2ccccc2)cc1Cn1nnc2ccccc21 (stereo unspecified) | 12.5% (inactive) |
| CC(C)(C)C1CCc2c(sc(NC(=O)c3ccccc3F)c2C(=O)N2CCCCC2)C1 (stereo unspecified) | 4.22% (inactive) |
| Cc1ccc(S(=O)(=O)c2nnn3c2nc(N2CCN(c4ccccn4)CC2)c2ccccc23)cc1 | -20.2% (inactive) |
| CC(=O)Nc1cccc(OCC(=O)/C=C2\N(C)c3ccccc3C2(C)C)c1 | -35.4% (active) |
| CCOc1ccccc1NC(=O)CCN1CCN(S(=O)(=O)c2ccc(OC)cc2)CC1 | -3.32% (inactive) |
| COc1cccc(N2C(=O)CN(Cc3ccccc3)C2=S)c1 | 1.81% (inactive) |
| O=C(O)C1CCN(c2ccc([N+](=O)[O-])cc2[N+](=O)[O-])CC1 | -34.9% (active) |
| CC(C)(C)C(=O)NCCCNc1ccc([N+](=O)[O-])cc1 | -35.6% (active) |
| COc1ccccc1CNC(=O)c1ccc(CS(=O)c2ccccc2Cl)o1 (stereo unspecified) | -4.03% (inactive) |
| CN1CCN(C(=O)/C(=C\c2cccs2)NC(=O)c2cccs2)CC1 | -40.4% (active) |
| Cc1nn(-c2ccc(N3CCCCC3)nn2)c(C)c1CCC(=O)NCc1ccccc1F | -7.94% (inactive) |
| O=C(COC(=O)[C@H](Cc1ccccc1)NC(=O)c1cccs1)Nc1cc(F)ccc1F | -9.37% (inactive) |
| CN(CC(=O)NNC(=O)CNC(=O)c1ccccc1Cl)S(=O)(=O)c1ccc(Cl)cc1 | -11.4% (inactive) |
| COc1cccc(N2CCN(C(=O)C3CCCN(S(=O)(=O)c4cnc[nH]4)C3)CC2)c1 (stereo unspecified) | -10% (inactive) |
| Cc1nc(NNC(=O)c2ccccc2)cc(-c2ccccc2)n1 | -10.3% (inactive) |
| CCSc1nsc(NC(=O)Nc2cccc(C(C)=O)c2)n1 | -35% (active) |
| CCn1nc(C)c(NC(=O)/C=C/c2ccc(OC)c(COc3ccc(Br)cc3)c2)c1C | -39.8% (active) |
| Cc1ccc2nc(/C(C#N)=C/c3ccccc3F)[nH]c2c1 | 2.38% (inactive) |
| Cc1ccc(-c2cn3c(n2)sc2cc(C(=O)NCCCc4ccccc4)ccc23)cc1 | 7% (inactive) |
| CCc1ccc(C(=O)COC(=O)c2ccco2)cc1 | 3.84% (inactive) |
| CCN(CC)c1nc(-c2ccccc2)cc(C(F)(F)F)c1C#N | -72.6% (active) |

| Structure (SMILES) | activity change, negative = inhibition |
| --- | --- |
| Cc1cccc(NC(=O)CN(c2ccc(C(C)C)cc2)S(=O)(=O)c2c(C)nn(C)c2C)c1C | -5.46% (inactive) |
| COc1ccc(/C(O)=C2/C(=O)C(=O)N(CC3CCCO3)C2c2ccc(OC)c(OC)c2)cc1 (stereo unspecified) | -3.45% (inactive) |
| COc1ccccc1CCNC(=O)c1cccn1-c1nnc(N2CCCCC2)s1 | 13.6% (inactive) |
| CCN(CC)c1ccc(NC(=O)CN2CCN(CC(=O)Nc3ccc(Cl)cc3)CC2)cc1 | 7.6% (inactive) |
| NS(=O)(=O)c1ccc(CNC(=O)c2cccc(S(=O)(=O)N3CCc4ccccc43)c2)cc1 | -4.68% (inactive) |
| CCOc1ccccc1Nc1ccc(C(=O)O)cc1[N+](=O)[O-] | -11.5% (inactive) |
| COc1ccc(NC(=O)NCc2ccc3c(c2)OCO3)c(OC)c1 | 2.8% (inactive) |
| COC(=O)c1ccccc1NC(=O)Cn1c(=O)n(-c2cccc(C(F)(F)F)c2)c(=O)c2c(C)c(C)sc21 | 0.199% (inactive) |
| Cc1nnc(NC(=O)C(c2ccccc2)c2ccccc2)s1 | 0.172% (inactive) |
| COC(=O)c1ccc(NC(=O)c2ccccc2NS(=O)(=O)c2ccccc2)cc1 | -42.5% (active) |
| COc1ccc(C(=O)NC(=S)Nc2ccc(N3CCCC3)cc2)cc1OC | -30.7% (active) |
| CCn1c(Cc2ccc(OC)cc2)nnc1SCC(=O)Nc1ccc(N2CCOCC2)cc1 | 0.621% (inactive) |
| Cc1cccc(-c2noc(CCC(=O)NC3CCCC3)n2)c1 | -18.1% (inactive) |
| COc1ccccc1C1C(C(=O)N2CCCCC2)=C(C)Nc2nc3ccccc3n21 (stereo unspecified) | 3.49% (inactive) |
| Cc1ccc(C)c(S(=O)(=O)Nc2cc(C)on2)c1 | -1.84% (inactive) |
| COc1ccc(C(C[N+](=O)[O-])n2nc(C)cc2C)cc1 (stereo unspecified) | 13.7% (inactive) |
| COc1cc(NC(=O)c2nn(-c3ccc(C)cc3)c(=O)c3c2c2ccccc2n3C)cc(OC)c1OC | -20.1% (inactive) |
| COc1cccc(CN(C)CC(=O)NCc2ccccc2Cl)c1OC | -23.2% (inactive) |
| Cc1ccc(C(=O)Nc2nc(N)n(-c3ccccc3)n2)cc1 | -1.57% (inactive) |
| CN1c2ccc(Cl)cc2-c2nc(SCC(=O)Nc3cc(F)ccc3F)ncc2S1(=O)=O | 24.7% (inactive) |
| CC(=O)c1cccc(NC(=S)N2CCCC2)c1 | -8.06% (inactive) |
| Cc1ccc(S(=O)(=O)CCC(=O)Nc2nnc(CC(C)C)s2)cc1 | 6.37% (inactive) |

Reference: PubChem BioAssay AID504652 (National Center for Advancing Translational Sciences (NCATS), 2011)
